The record followed here is PubChem BioAssay.

Values without a mark were called inactive. The source made the active and inactive calls.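 The calls were made as follows: active = growth inhibition above 50% at the single 2 µM test dose, taken to imply half-maximal potency below 2 µM; inactive = the rest.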

This assay can be described thus: antimalarial activity against Dd2 strain (AID 2302).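 Also: 0% = DMSO untreated growth and 100% = chloroquine plus artemisinin killed control.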 The following applies: P. falciparum Dd2 in RBCs, LDH growth readout, 72 h; at 2 µM; stronger effect = higher value.
`CCCc1cc(Cc2cnc(N)nc2N)ccc1OCCCCCC(=O)O`: the growth inhibition was -2%.
Then `CC(C)(C)c1nn(-c2ccc(Cl)cc2)c2[nH]c(=O)c(CNC3CCCC3)cc12`, with 99% (active).
To `O=C(c1ccco1)N1CCN(c2nc(-c3ccc(Cl)cc3)nc3ccccc23)CC1` belongs 91% (active); to `CC(C)CCN1CCC(Oc2ccc(NC(=O)c3ccccc3)cc2Cl)CC1`, 88% (active); to `COc1cccc(-c2nn(C)c3sc(C(=O)Nc4cccnc4)cc23)c1`, 34%.
Then `Cc1cccc(C)c1C1CCN(C2CCC(NC(=O)/C=C/c3ccccc3)CC2)CC1` (stereo unspecified), with 45%.
Turning to `Cc1ccnc(Nc2nc(-c3ccccn3)cs2)c1`, the growth inhibition was 87% (active).
Then `NC1=NC2(CCCCC2)N(OCCCOc2cc(Cl)c(Cl)cc2Cl)C(N)=N1`, with 98% (active); and `O=C(NCc1ccc(Cl)cc1)c1ccc(CN2CCCN(Cc3cccc(O)c3)CC2)cc1`, with 12%.
To `CS(=O)(=O)NCCCNCc1ccc(-c2ccc(-c3nc4ccc(C(F)(F)F)cc4[nH]3)s2)cc1` belongs 73% (active); to `CNC(=S)NCc1cnc2ccccn12`, -2%; to `Cn1cnc2nc(NCCc3ccccc3)nc(NCc3cccc4ccccc34)c21`, 98% (active).
Then `CCOC(=O)c1cn(CC)c2cc(N(C)CCc3ccc(OC)c(OC)c3)c(F)cc2c1=O`, with 96% (active); and `Cc1cccc2[nH]c(-c3ccc(-c4cccc(CNCc5cnn(-c6ccccc6)n5)c4)s3)nc12`, with 58% (active).
On to `N=c1c2c(n(Cc3cccc(Cl)c3)c3c1CCC3)CCCC2`, for which the growth inhibition was 86% (active).
As for `O=C(Nc1ccccc1Br)N[C@@H]1CCN(c2ccnc3ccccc23)C1`, the growth inhibition is 90% (active).
